The list is not random: actives were taken first. Their share in the collection is about 3.7%.
BoNT F protease: blocks Botulinum neurotoxin F light chain protease | inhibition, % at 10 µM | AID 588497 | actives 0.22% (n = 360,000) | Multiplex microsphere protease cleavage assay, flow cytometry; in the data active = inhibition above about 35%, passing the limit was not always enough; inconclusive = no clear call, values can overlap the other calls
Anthrax LF inh2: inhibitors of Bacillus anthracis lethal factor protease; P15917; multiplex microsphere protease cleavage assay, LF; inhibition, % at 10 µM; actives 0.12% (n = 360,000); in the data active = inhibition above about 30%; inconclusive = no clear call, values can overlap the other calls
Bead autofluor: compound fluorescence in toxin protease inhibitor counterscreen; actives 3.1% (n = 360,000); fluorescence intensity (concentration not given with the values); compound autofluorescence counterscreen, microsphere flow cytometry; hits give high values; in the data active = fluorescence intensity above about 16000; inconclusive = no clear call, values can overlap the other calls
MazEF act: activators of E. coli MazEF toxin-antitoxin RNase | P0AE70 | FAM/BHQ RNA-DNA oligo cleavage fluorescence, 5 h | activation, % at 20 µM | actives 0.32% (n = 350,000); in the data active = activation above about 50%
Target sequence (P0AE70 whole entry, looked up): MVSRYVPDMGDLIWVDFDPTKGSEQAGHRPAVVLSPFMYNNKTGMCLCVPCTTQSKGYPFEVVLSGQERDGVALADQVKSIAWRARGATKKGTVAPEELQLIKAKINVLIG
BoNT A protease: blocks Botulinum neurotoxin A light chain protease; multiplex microsphere protease substrate cleavage, flow cytometry; inhibition, % at 10 µM; actives 0.17% (n = 360,000); in the data active = inhibition above about 30%; inconclusive = no clear call, values can overlap the other calls
BoNTA LC inh 1: blocks botulinum neurotoxin A light chain protease; actives 3% (n = 720); inhibition, % at 10 µM; multiplex microsphere protease assay, flow cytometry; AID 602139; shares compounds with BoNT F protease; in the data active = inhibition above about 32%
BoNT-F LC CP1: inhibitors of Botulinum neurotoxin F light chain protease; shares compounds with BoNT F protease; multiplex microsphere protease cleavage assay, flow cytometry; inhibition, % at 10 µM; 720 tested, under 10 active; AID 602140
LF protease CP1: inhibitors of Bacillus anthracis lethal factor protease; shares compounds with BoNT F protease; multiplex microsphere protease cleavage assay, LF; inhibition, % at 10 µM; 720 tested, under 10 active
Numbers stand for hits; n = inactive; u = inconclusive; x = no result shown. Unless noted, the rule behind the calls is not given here.

SMILES	BoNT F protease	Anthrax LF inh2	Bead autofluor	MazEF act	BoNT A protease	BoNTA LC inh 1	BoNT-F LC CP1	LF protease CP1
CC(=O)N1c2ccc(S(=O)(=O)N3CCCCC3)cc2CC1C(=O)NCc1cccc(Cl)c1 (stereo not drawn)	n	n	n	n	n	x	x	x
COc1ccc(S(=O)(=O)N2CCN(c3ccccc3OC)CC2)cc1OC	u	n	n	n	n	x	x	x
CC(NC(=O)CNC(=O)c1sc2ccccc2c1Cl)c1cccnc1 (stereo not drawn)	n	n	n	n	n	x	x	x
O=C(NC(=O)c1cccc(OC(F)(F)C(F)F)c1)OC1CCS(=O)(=O)C1 (stereo not drawn)	n	n	24101	n	n	x	x	x
Cc1ccc2[nH]c(CNC(=O)C3CCCCC3)cc2c1	n	n	n	n	93	n	n	n
CCNC(=S)NNC(=O)c1cc(-c2cccc(OCC)c2)nc2ccccc12	n	n	n	n	n	x	x	x
O=C(Cc1ccc(Cl)cc1)NCCS(=O)(=O)N1CCN(c2ccccc2F)CC1	x	x	x	n	x	x	x	x
COc1cc2c(cc1NC(=O)CCCN1C(=O)CCC1=O)oc1ccccc12	n	n	n	n	n	x	x	x
CN(c1ccccc1)S(=O)(=O)c1cccc(C(=O)NCC(c2cccs2)N2CCOCC2)c1 (stereo not drawn)	n	n	n	n	n	x	x	x
CCCCC(=O)C1CCN(Cc2ccccc2)CC1	n	n	n	n	n	n	n	n
FC(F)(F)c1ccccc1Cc1c(-c2ccc(Cl)cc2)nc2ccc(Br)cn12	n	n	n	x	n	x	x	x
CN(CC(=O)NCCc1ccc(S(N)(=O)=O)cc1)Cc1c(F)cccc1Cl	40	n	n	n	n	n	n	n
CCCCNC(=O)c1nc(C2CCN(S(=O)(=O)c3c(F)cccc3F)CC2)oc1-c1ccccc1	n	n	n	x	n	x	x	x
CC(C)(C)S(=O)(=O)N1C[C@H]2CC/C=C\C/C(c3ccccc3)=C\2[C@@H]1CCO	n	n	n	n	n	x	x	x
COc1cccc(-c2nc(N3CCCCC3)c3ccccc3n2)c1O	n	n	n	n	n	x	x	x
Cc1ccc(N2C(=O)CC(Cc3cc(C)cc(C)c3)C2=O)cc1 (stereo not drawn)	n	n	n	n	n	x	x	x
COC(=O)c1c(NC(=O)c2cnccn2)sc2c1CCC2	n	n	n	n	n	x	x	x
O=C1CCN(C(=O)Nc2cccc(Cl)c2)N1	n	n	22772	n	n	x	x	x
C=CCc1ccc(OCCOc2cccc3ccc(C)nc23)c(OC)c1	53	n	n	n	46	n	n	n
COCCn1c(SCC(=O)Nc2cc(C)on2)nc2ccccc2c1=O	u	n	u	n	n	x	x	x
O=C(NCCNC(=O)C(F)(F)F)c1ccncc1	n	u	u	n	n	x	x	x
O=C(Nc1ccc(CN2CCOCC2)cc1)c1ccc(F)cc1	35	n	n	n	n	n	n	n
Cc1ccc(-n2c(SCC(N)=O)nnc2-c2cnccn2)cc1	u	36	n	n	n	n	n	n
CC(=O)N1CCOCCOCCN(C(C)=O)CCOCCOCC1	n	n	n	n	n	x	x	x
O=C(Nc1cccc(NC(=O)C2C3CC4OC(=O)C2C4C3)c1)c1ccccc1 (stereo not drawn)	n	n	n	n	n	x	x	x
SMILES	BoNT F protease	Anthrax LF inh2	Bead autofluor	MazEF act	BoNT A protease	BoNTA LC inh 1	BoNT-F LC CP1	LF protease CP1
COc1ccccc1CNC(=O)C(=O)NCC1CCCN1S(=O)(=O)c1cc(C)ccc1C (stereo not drawn)	n	n	n	n	n	x	x	x
CCC(=O)N1CCc2cc(-c3csc(NC(=O)c4ccco4)n3)ccc21	35	n	n	n	n	n	n	n
Cc1onc(-c2c(F)cccc2Cl)c1C(=O)Nc1cccc(S(=O)(=O)NC2=NCCC2)c1	n	n	u	n	n	x	x	x
O=C(Nc1ccc2nc3ccccc3nc2c1)c1ccccc1	n	n	n	n	63	39	n	n
CCOc1ccc(/C=C/C2=Cc3c(sc(NC(=O)CSc4n[nH]c(N)n4)c3C#N)C(C)(C)C2)cc1	37	58	n	n	85	n	n	n
O=C(O)c1ccc(NS(=O)(=O)c2ccc(C(=O)Nc3ccccc3)cc2)cc1	n	n	n	n	n	n	n	n
CC(=O)Nc1nonc1C(=O)N1CCC(C)CC1	n	n	20925	n	n	x	x	x
CC(=O)Nc1cccc(-c2cc(NC(C)=O)c3ncc(-c4cccc(C(F)(F)F)c4)n3c2)c1	n	n	n	x	n	x	x	x
Cc1cc(C)n(C(=O)COc2c(C)cccc2C)n1	47	n	n	n	n	n	n	n
Cc1cccc(CN2CCN(c3ncccn3)CC2)c1	u	n	n	n	n	x	x	x
Cc1nnc2n1N=CC=C(c1ccccc1)S2	n	n	n	n	n	x	x	x
c1ccc(-c2ncc3ccccn23)cc1	n	n	n	n	n	n	n	n
Cn1c(SCC(N)=O)nnc1-c1ccc(S(=O)(=O)N2CCCC2)cc1	n	n	n	n	n	x	x	x
Cc1csc(C(=O)O)c1NC(=O)c1ccc(F)cc1	n	n	n	n	n	x	x	x
O=C(c1csc2ccccc12)N1CCN(c2ccccn2)CC1	n	n	n	n	n	x	x	x
O=C(Nc1ccc(CN2CCS(=O)(=O)CC2)cc1)c1ccc(C(F)(F)F)cc1	n	30	n	n	n	n	n	n
CC(C)COP(=O)(c1ccc(N(C)C)cc1)C(O)c1cccnc1 (stereo not drawn)	u	n	n	n	n	x	x	x
Cc1cccc2cc3c(N)c(C(=O)N4CCc5ccccc54)sc3nc12	n	n	n	86	n	n	n	n
CCc1ccc(C(=O)C23CN4CN(CN(C4)C2)C3)cc1	n	n	n	n	n	x	x	x
O=C(c1ccccc1)c1sc(N2CCCCCC2)nc1-c1ccccc1	n	34	n	n	54	n	n	n
O=C(NCc1ccccc1)c1noc2c1CCCCC2	n	n	16329	n	n	x	x	x
COc1ccc(-c2cc(-c3cccs3)nc(OC)c2C#N)cc1OC	n	n	n	n	n	x	x	x
CC(C)NC(=O)C1(C)CCN1C(=O)c1cccn1C (stereo not drawn)	n	n	n	x	n	x	x	x
CCOC(=O)C1CCN(CCC(=O)Nc2cc(C)ccc2C)CC1	u	42	n	n	n	n	n	n
CC(=O)Nc1ccc(NC(=O)c2sc(-c3ccccc3)nc2C)cc1	43	n	n	n	n	n	n	n
SMILES	BoNT F protease	Anthrax LF inh2	Bead autofluor	MazEF act	BoNT A protease	BoNTA LC inh 1	BoNT-F LC CP1	LF protease CP1
COc1ccc2ccccc2c1CN(C)Cc1ccccc1	n	n	n	n	n	x	x	x
Cc1c(C(=O)O)sc2nc(-c3cccs3)cc(C(F)(F)F)c12	n	n	n	n	n	n	n	n
COc1ccc(-n2ncc3c(=O)n(CC(C)=O)cnc32)cc1	u	n	n	n	61	n	n	n
Cc1ccc(C)c(NC(=O)CCC(=O)OC(C(=O)c2ccccc2)c2ccccc2)c1 (stereo not drawn)	n	n	n	n	n	x	x	x
Cc1ccccc1OCCSc1nnc(-c2ccncc2)n1C	n	n	19279	n	n	x	x	x
CCc1cc(=O)oc2cc(C)cc(OCC(=O)N3CCC(C(=O)NC(C)C)(c4ccccc4)CC3)c12	n	n	n	n	n	x	x	x
CC(=O)Nc1ccc(NS(=O)(=O)c2cc(-c3n[nH]c(=O)c4ccccc34)ccc2C)cc1	41	n	n	n	n	n	n	n
Cn1ccc2c(-c3cccc(C=O)c3)cc3c(c21)C1CCC3C1 (stereo not drawn)	n	n	n	x	n	x	x	x
